Test results reported in PubChem BioAssay (EPA / NIEHS).
Inconclusive results are not listed. Calls of active or inactive are those of the source. Rule for the calls, unless noted: active = hit-call score of the fitted dose curve at least 0.9, where 1 is the maximum; inconclusive = response in the unintended direction; inactive = score below 0.9.

How the values were obtained:
[1] = target: Retinoic acid receptor RXR-alpha (Homo sapiens) (UniProt P19793); assay: OT_NURR1_NURR1RXRa_0480: Odyssey Thera (OT) 8-hour HEK293T Protein Complementation Assay for Nurr1/retinoid X receptor (RXR) (AID 2283385)
Sequence of Retinoic acid receptor RXR-alpha (Homo sapiens) (P19793 whole entry, looked up, the tested form may be a part): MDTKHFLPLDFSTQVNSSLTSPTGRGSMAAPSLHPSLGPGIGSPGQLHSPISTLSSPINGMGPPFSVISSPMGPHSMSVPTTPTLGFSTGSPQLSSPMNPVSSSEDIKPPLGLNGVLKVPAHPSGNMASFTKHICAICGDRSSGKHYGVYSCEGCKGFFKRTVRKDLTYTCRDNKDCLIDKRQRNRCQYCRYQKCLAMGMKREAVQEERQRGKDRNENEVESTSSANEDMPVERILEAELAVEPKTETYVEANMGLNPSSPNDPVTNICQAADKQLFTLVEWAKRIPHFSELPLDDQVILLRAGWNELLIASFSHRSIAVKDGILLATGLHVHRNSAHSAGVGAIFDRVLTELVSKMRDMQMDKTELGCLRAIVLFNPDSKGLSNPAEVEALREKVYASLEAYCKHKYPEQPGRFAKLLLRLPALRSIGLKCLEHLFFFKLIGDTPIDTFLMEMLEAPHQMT
How it was run: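 Read-out: fluorescence from protein-fragment complementation between Nurr1 and RXRα in human HEK293T cells, 8 h after dosing. DMSO served as negative control; increased signal counted as activity.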

[2] = target: Peroxisome proliferator-activated receptor gamma (Homo sapiens) (UniProt P37231); assay: OT_PPARg_PPARgSRC1_0480: Odyssey Thera (OT) 8-hour Protein-Complementation Assay for Peroxisome Proliferator-activated Receptor Gamma / SRC-1 Co-activator (AID 2283387);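 note: nuclear to cytoplasmic split Venus YFP fluorescence ratio reporting PPARg SRC-1 interaction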
Sequence of Peroxisome proliferator-activated receptor gamma (Homo sapiens) (P37231 whole entry, looked up, the tested form may be a part): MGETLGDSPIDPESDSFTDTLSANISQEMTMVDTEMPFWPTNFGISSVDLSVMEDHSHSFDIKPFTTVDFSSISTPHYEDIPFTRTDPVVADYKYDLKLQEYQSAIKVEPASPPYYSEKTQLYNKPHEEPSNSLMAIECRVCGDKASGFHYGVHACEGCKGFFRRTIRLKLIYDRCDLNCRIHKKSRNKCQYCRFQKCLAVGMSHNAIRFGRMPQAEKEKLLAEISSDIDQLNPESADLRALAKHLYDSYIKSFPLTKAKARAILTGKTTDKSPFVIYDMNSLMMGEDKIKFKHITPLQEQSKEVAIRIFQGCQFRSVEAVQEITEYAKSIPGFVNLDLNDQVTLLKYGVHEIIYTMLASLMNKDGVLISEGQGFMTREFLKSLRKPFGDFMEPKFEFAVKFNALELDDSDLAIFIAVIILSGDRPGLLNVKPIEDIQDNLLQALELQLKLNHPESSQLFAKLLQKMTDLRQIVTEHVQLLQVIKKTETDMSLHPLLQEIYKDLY
How it was run: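 Read-out: 488 nm N/C fluorescence ratio from complemented Venus YFP fragments, ≥350 cells per image, gain-of-signal fitted against DMSO baseline. Fusions of PPARg/SRC-1 with IFP1/IFP2 expressed transiently in HEK293T; compounds applied 8 h.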

[3] = target: Peroxisome proliferator-activated receptor gamma (Homo sapiens) (UniProt P37231); assay: OT_PPARg_PPARgSRC1_1440: Odyssey Thera (OT) 24-hour Protein-Complementation Assay for Peroxisome Proliferator-activated Receptor Gamma/ SRC-1 Co-activator (AID 2283388);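 note: nuclear to cytoplasmic ratio of reconstituted Venus YFP fluorescence in fixed imaged cells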
How it was run: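 Readout: nuclear-to-cytoplasmic 488 nm fluorescence ratio, ≥350 cells per image, 8 images per well, after 24 h compound exposure of HEK293T expressing PPARg/SRC-1 split-YFP fusions. Activity fitted in positive direction against DMSO.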

[4] = target: Retinoic acid receptor RXR-alpha (Homo sapiens) (UniProt P19793); assay: OT_NURR1_NURR1RXRa_1440: Odyssey Thera (OT) 24-hour HEK293T Protein Complementation Assay for Nurr1/retinoid X receptor (RXR) (AID 2283386)
How it was run: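 Fluorescence PCA read-out; HEK293T; 24 h post-dose; bait/prey fused to reporter fragments; gain-of-signal fit vs DMSO negative control.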

[5] = target: Estrogen receptor beta (Homo sapiens) (UniProt Q92731); assay: OT_ER_ERbERb_1440: Odyssey Thera (OT) 24-hour HEK293T Protein-Complementation Assay for Estrogen Receptor-beta/-beta Homodimer (AID 2283380);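 note: fluorescence gain from ER beta LBD homodimer complementation read by laser scanning cytometry; scored as signal increase over DMSO baseline for both agonists and antagonists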
Sequence of Estrogen receptor beta (Homo sapiens) (Q92731 whole entry, looked up, the tested form may be a part): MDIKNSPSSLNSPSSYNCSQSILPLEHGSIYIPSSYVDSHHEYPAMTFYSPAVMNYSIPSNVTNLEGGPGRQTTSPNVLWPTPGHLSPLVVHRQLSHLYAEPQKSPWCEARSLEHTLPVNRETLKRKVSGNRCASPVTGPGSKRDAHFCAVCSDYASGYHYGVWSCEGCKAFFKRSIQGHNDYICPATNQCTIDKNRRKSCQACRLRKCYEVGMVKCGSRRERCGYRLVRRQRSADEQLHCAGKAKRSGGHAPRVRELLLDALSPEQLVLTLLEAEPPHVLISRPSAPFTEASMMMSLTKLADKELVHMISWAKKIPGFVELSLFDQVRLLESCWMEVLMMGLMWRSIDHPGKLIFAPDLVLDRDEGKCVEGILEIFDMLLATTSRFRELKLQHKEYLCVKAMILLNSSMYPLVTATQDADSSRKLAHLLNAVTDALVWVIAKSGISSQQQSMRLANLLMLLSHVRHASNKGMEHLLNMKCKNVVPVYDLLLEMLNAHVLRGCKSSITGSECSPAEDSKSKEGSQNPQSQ
How it was run: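 Fluorescence increase, nuclear for agonists or whole-cell for antagonists, relative to DMSO vehicle, quantified by laser scanning cytometer after fixation and Draq5 staining. Readout from 24 h treatment of HEK293T cells carrying complementation-paired ER beta LBD (aa 310-547).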

[6] = CEETOX_H295R_11DCORT: CeeTox H295R High-throughput Steroidogenesis Assay for 11-Deoxycortisol (11DCORT) (AID 2283432; active = hit-call score of the fitted dose curve at least 0.9, where 1 is the maximum; inactive = score below 0.9;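 for AC50: human adrenal H295R cells prestimulated with 10 µM forskolin for 48 h; 11-deoxycortisol secreted into the medium measured by LC-MS/MS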); conditions: actives raise or lower the signal
How it was run: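 H295R cells; 10 uM forskolin prestim 48 h; compound in 0.1% DMSO 48 h; media extracted with MTBE; 11-deoxycortisol by LC-MS/MS, 7-point standard curve; gain/loss vs DMSO baseline; viability by MTT in same wells.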

Measured: AC50

CCCCCCCC/C=C\CCCCCCCC(=O)OCC
inactive: [1] | [2] | [3]

O=C(O)CCCCCCCCC(=O)O
inactive: [1] | [4] | [2] | [3]

OCC#CCO
inactive: [5] | [4] | [2] | [3]

C[Si](C)(C)O[Si](C)(C)C
inactive: [5] | [2] | [3]

COCCc1ccc(OCC(O)CNC(C)C)cc1 (stereo not drawn)
active: [6] 28.6 µM

CC1(C)C(=O)N(Cl)C(=O)N1Br
inactive: [2] | [3] | [6]
